Source: PubChem
FBW7 act = FBW7 E3 ligase activators, primary screen, biochemical, AlphaScreen, human; F-box/WD repeat-containing protein 7 (Homo sapiens), Q969H0; AlphaScreen FBW7–phospho-cyclin E peptide binding, activator screen; normalized activity (activation), % at 26.1 µM; hit rate 0.13% among 650,000; AID 1259310, 2017; in the data active = normalized activity above about 1.9%;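 note: purified mutant Fbw7 with reduced substrate affinity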
TEAD-YAP inh = TEAD-YAP interaction inhibition, primary screen, TEAD-YAP interaction inhibitor project, luminescence, HEK-TIYL cells. hit rate 1.4% among 640,000. inhibition, % at 9.12 µM. TEAD-Gal4/YAP UAS-luciferase luminescence; in the data active = inhibition above about 32%
GPR151 ag = activators of human GPR151, primary screen, cell-based, PathHunter beta-arrestin, luminescence. AID 1508602, 2020. hit rate 1% among 650,000. PathHunter beta-arrestin GPR151 cells. G-protein coupled receptor 151 (Homo sapiens), Q8TDV0. activation, % at 11.2 µM; in the data active = activation above about 4.9%
Target sequence (Q8TDV0 whole entry, looked up): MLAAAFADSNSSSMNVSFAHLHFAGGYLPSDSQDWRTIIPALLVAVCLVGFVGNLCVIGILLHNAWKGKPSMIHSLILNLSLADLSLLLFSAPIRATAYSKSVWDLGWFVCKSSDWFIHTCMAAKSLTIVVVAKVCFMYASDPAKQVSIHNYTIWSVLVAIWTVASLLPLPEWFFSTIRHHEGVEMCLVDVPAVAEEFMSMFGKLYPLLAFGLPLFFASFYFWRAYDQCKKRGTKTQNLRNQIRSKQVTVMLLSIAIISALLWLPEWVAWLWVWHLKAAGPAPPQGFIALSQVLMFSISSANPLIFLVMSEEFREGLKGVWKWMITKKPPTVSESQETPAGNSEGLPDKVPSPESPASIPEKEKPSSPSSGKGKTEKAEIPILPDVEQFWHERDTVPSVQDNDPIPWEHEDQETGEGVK
MITF inh = MITF inhibitors, primary screen, biochemical, AlphaScreen, human. inhibition, % at 2.6 µM. Microphthalmia-associated transcription factor (Homo sapiens), O75030. hit rate 0.91% among 650,000. AlphaScreen MITF homodimerization, bead proximity signal; in the data active = inhibition above about 50%
GPR151 conf act = GPR151 activators, triplicate retest, confirmation, cell-based, PathHunter beta-arrestin, luminescence | shares compounds with GPR151 ag | GPR151 PathHunter beta-arrestin cells, 90 min; % of EA-reagent control over plate median | activation, % at 11.2 µM | 6,700 tested, under 10 active | AID 1508609, 2020;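 active = mean percent activation across replicates above the confirmation screen cutoff of 4.91%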
GPR119 counter = GPR119 activators in beta-arrestin cells, counter-screen for GPR151 activator project, cell-based, PathHunter beta-arrestin, luminescence, triplicate; activation, % at 11.2 µM; hit rate 0.3% among 6,700; shares compounds with GPR151 ag; 90 min; 0 = compound-well median, 100 = enzyme-acceptor control;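 active = mean percent activation in the counterscreen above 29.09%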;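 note: counterscreen on off-target GPR119 to flag nonselective hits from the GPR151 activator screen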
Large screens that a line does not name were inactive (follow-up assays come after a bar, where shown). Rows were chosen to be rich in hits. Some 3.5% of all compounds tested hit in one or more screens of this group.

Nc1nc(NC(=O)C(Cl)(Cl)Cl)nn1-c1ccccc1	GPR151 ag 7.0 | GPR151 conf act inactive | GPR119 counter inactive
Cc1n[nH]c(C)c1S(=O)(=O)N1CCN(c2ccc(F)cc2)CC1	none
CC(Oc1ccc(Br)cc1)C(=O)O/N=C(\N)c1cccc([N+](=O)[O-])c1 (stereo not drawn)	GPR151 ag 5.7 | GPR151 conf act inactive | GPR119 counter inactive
COc1ccc(/C=C/C(=O)c2ccc[nH]2)cc1OC	GPR151 ag 5.8 | GPR151 conf act inactive | GPR119 counter inactive
Cc1cc(C)n(Cc2cccc(C(=O)O)c2)n1	none
COc1cccc(C(=O)NCCNC(C)=O)c1	none
COc1ccc(-c2ncccc2O)cc1	GPR151 ag 5.2 | GPR151 conf act inactive | GPR119 counter inactive
CCn1nc(C)c(CN2CCOc3ccc(C(C)(O)COc4ccccc4)cc3C2)c1C (stereo not drawn)	GPR151 ag 6.3 | GPR151 conf act inactive | GPR119 counter inactive
CN(C)c1cccc(Nc2ccnc3c(-c4ccc(O)cc4)cnn23)c1	none
COc1ccccc1C1CN(CC(=O)NCc2cnc3ccccn23)Cc2ccccc2O1 (stereo not drawn)	none
CNC(=O)c1cc(F)ccc1Nc1cc(Nc2cccc(OC)c2)ncc1C(F)(F)F	GPR151 ag 9.3 | GPR151 conf act inactive | GPR119 counter inactive
N#Cc1ccc(S(=O)(=O)Nc2ccccc2CO)cc1	none
Fc1cnc(N/N=C/c2ccc(Cl)cc2Cl)nc1N1CCOCC1	none
CCc1ccc(NC(=O)CCc2ccc(CC)o2)cc1	GPR151 ag 8.5 | GPR151 conf act inactive | GPR119 counter inactive
O=[N+]([O-])c1ccccc1S(=O)(=O)N1CCN(c2cccc(Cl)c2)CC1	none
Cc1ccc(C(=O)N/C(=C\c2ccc(F)cc2)C(=O)Nc2c(C)n(C)n(-c3ccccc3)c2=O)cc1	none
CCCC(CCC)C(=O)Nc1ccncc1	GPR151 ag 8.7 | GPR151 conf act inactive | GPR119 counter inactive
CCC(=O)Nc1cccc(-n2c(C)nc3ccccc3c2=O)c1	none
COP(=O)(OC)c1nc(-c2ccco2)oc1NCc1ccccc1	none
CC(=O)Nc1ccc(Nc2cc(N3CCOCC3)nc(N)n2)cc1	none
CCN(CC)c1ccc(C(=O)Nc2sc3c(c2C#N)CCCCC3)cc1	GPR151 ag 5.1 | GPR151 conf act inactive | GPR119 counter inactive
C=CCN(C(=O)Cc1c(C(=O)O)[nH]c2ccccc12)c1ccccc1	none
Oc1oc(-c2ccccc2Br)nc1C=Nc1ccccc1Cl	GPR151 ag 5.0 | GPR151 conf act inactive | GPR119 counter inactive
Cc1noc(C)c1S(=O)(=O)N(C)Cc1cccnc1	none
CCN1CCSc2ccc(C(=O)NCc3ccc(C)cc3)cc21	GPR151 ag 6.4 | GPR151 conf act inactive | GPR119 counter inactive
CCn1c(SCC(=O)Nc2ccc(OC)cc2OC)nc2c(c1=O)SC(C)C2 (stereo not drawn)	none
CCN(CC)c1ccc(/C=N/n2cnnc2)c(O)c1	GPR151 ag 10 | GPR151 conf act inactive | GPR119 counter inactive
Cc1nonc1CC(=O)N1CCCC(CCC(=O)N(C)CCc2ccccn2)C1 (stereo not drawn)	GPR151 ag 7.7 | GPR151 conf act inactive | GPR119 counter inactive
CN1CCN(CCOCCOc2c(Cl)cc(Cl)cc2Cl)CC1	none
CCOC(=O)c1c(NC(=O)/C(C#N)=C/c2cccnc2)sc2c1CCCC2	none
O=C(NC1CCCCC1)[C@H]1C=CCN1C(=O)C1CC1	GPR151 ag 7.4 | GPR151 conf act inactive | GPR119 counter inactive
Cc1ccc(OCC(O)Cn2cnc3ccccc32)c(C)c1 (stereo not drawn)	none
COC(=O)c1ccc(CSc2nc(C)cc(=O)[nH]2)cc1	none
C=CCn1c(=O)c2ccccc2n2c(SCC(=O)Nc3ccccc3C(=O)OC)nnc12	GPR151 ag 5.0 | GPR151 conf act inactive | GPR119 counter inactive
